About 79,000 compounds went through this panel and 15% of them were active in at least one assay; those are over-represented in the sample as a whole. Values without a mark were called inactive. The source made the active and inactive calls. Rule as the data show it: active = growth inhibition above about 70%; inactive = the rest.
Experiments:
[1] = NCI Yeast Anticancer Drug Screen. Data for the rad52 strain (AID 147);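 also: 0% = growth of vehicle-treated control cultures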; details: S. cerevisiae rad52 mutant growth inhibition, active compounds read high
Summary of the method: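 Vehicle-treated cultures served as the reference for growth inhibition of compound-exposed yeast bearing a DNA repair mutation.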

[2] = NCI Yeast Anticancer Drug Screen. Data for the wt1 strain (AID 149);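 also: 0% = growth of vehicle-treated wt1 cultures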; details: S. cerevisiae wt1 strain (SPY 50644) growth inhibition, active compounds read high
Summary of the method: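 Measured: growth of wt1 yeast under compound versus vehicle treatment, reported as inhibition.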

[3] = NCI Yeast Anticancer Drug Screen. Data for the rad50EPP+ strain (AID 151);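 also: 0% = growth of vehicle-treated control cultures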; details: S. cerevisiae rad50 mutant strain, active compounds read high
Summary of the method: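 In this screen, rad50EPP+ yeast were exposed to compounds. Growth inhibition was scored against vehicle-treated controls.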

[4] = NCI Yeast Anticancer Drug Screen. Data for the mgt1 strain (AID 153); details: S. cerevisiae mgt1 mutant growth inhibition, active compounds read high
Summary of the method: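 mgt1 strain exposed; growth vs vehicle control recorded as inhibition.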

[5] = NCI Yeast Anticancer Drug Screen. Data for the rad50 strain (AID 155);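 also: 0% = growth of vehicle-only cultures of the same strain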; details: S. cerevisiae rad50 strain growth inhibition, active compounds read high
Summary of the method: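 Growth of the mutant yeast was measured after compound exposure and referenced to vehicle-treated cultures.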

[6] = NCI Yeast Anticancer Drug Screen. Data for the mec2-1 strain (AID 157); details: S. cerevisiae mec2-1 strain, active compounds read high
Summary of the method: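 Vehicle-treated cultures served as reference for growth inhibition of compound-exposed mec2-1 yeast.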

[7] = NCI Yeast Anticancer Drug Screen. Data for the rad14 strain (AID 159);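 also: 0% = growth of vehicle-treated control cultures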; details: S. cerevisiae rad14 strain growth inhibition, active compounds read high
Summary of the method: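 Here, inhibition of yeast growth was measured after compound exposure, using a strain with a genetic defect in DNA damage repair and vehicle-treated cultures as the reference.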

[8] = NCI Yeast Anticancer Drug Screen. Data for the sgs1 mgt1 strain (AID 161);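 also: 0% = growth of cultures given vehicle only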; details: S. cerevisiae sgs1 mgt1 strain, active compounds read high
Summary of the method: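 Read-out: growth inhibition vs vehicle controls. Cells: mutant yeast strain deficient in DNA damage repair.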

[9] = NCI Yeast Anticancer Drug Screen. Data for the cln2 rad14 strain (AID 165);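 also: 0% = growth equal to vehicle treated cultures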; details: S. cerevisiae cln2 rad14 strain, active compounds read high
Summary of the method: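 Each compound was tested on cln2 rad14 yeast. Inhibition of growth was calculated against vehicle-exposed controls.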

[10] = NCI Yeast Anticancer Drug Screen. Data for the bub3 strain (AID 167); details: S. cerevisiae bub3 mutant strain, active compounds read high
Summary of the method: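 Whole-cell yeast assay. The mutant strain was incubated with compounds, and growth inhibition was determined by comparison with vehicle-treated cells.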

[11] = NCI Yeast Anticancer Drug Screen. Data for the wt2 strain (AID 169);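 also: 0% = growth of vehicle-treated yeast cultures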; details: S. cerevisiae wt2 strain growth inhibition, active compounds read high
Summary of the method: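 Inhibition of yeast growth was determined after compound treatment, normalised to controls receiving only vehicle.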

[12] = NCI Yeast Anticancer Drug Screen. Data for the mlh1 strain (AID 171);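 also: 0% = growth of vehicle-treated control cultures of the same strain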; details: S. cerevisiae mlh1 strain growth inhibition, active compounds read high
Summary of the method: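 Vehicle-normalised growth inhibition of a repair- or checkpoint-altered yeast strain following compound treatment.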

[13] = NCI Yeast Anticancer Drug Screen. Data for the sgs1 strain (AID 173);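 also: 0% = growth of vehicle-only control cultures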; details: S. cerevisiae sgs1 mutant, active compounds read high
Summary of the method: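 Screen format: yeast with repair or checkpoint alterations, compound exposure, growth read relative to vehicle.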

[14] = NCI Yeast Anticancer Drug Screen. Data for the mlh1 rad18 strain (AID 175); details: S. cerevisiae mlh1 rad18 strain growth inhibition, active compounds read high
Summary of the method: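 Vehicle-treated cultures served as the reference for growth inhibition in a yeast strain carrying DNA damage repair alterations exposed to each compound.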

[15] = NCI Yeast Anticancer Drug Screen. Data for the rad18 strain (AID 177); details: S. cerevisiae rad18 mutant growth inhibition, active compounds read high
Summary of the method: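 Test articles were incubated with altered yeast defective in DNA damage repair. Results are given as inhibition of growth versus vehicle.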

[16] = at 5.0 µM (retest, dose inferred, filed as 0.5)
[17] = at 50.0 µM (retest, dose inferred, filed as 5.0)

CCOC(=N)c1ccc(O)c(OC)c1
growth inhibition ([1]; at 1.2 µM): -1%
growth inhibition ([1]; at 3.7 µM): 0%
growth inhibition ([1]; at 11.0 µM): 0%
growth inhibition ([1]; at 33.0 µM): 0%
growth inhibition ([1]; at 100.0 µM): -2%
growth inhibition ([2]; at 1.2 µM): -3%
growth inhibition ([2]; at 3.7 µM): -2%
growth inhibition ([2]; at 11.0 µM): -3%
growth inhibition ([2]; at 33.0 µM): -1%
growth inhibition ([2]; at 100.0 µM): -3%
growth inhibition ([3]; at 1.2 µM): -3%
growth inhibition ([3]; at 3.7 µM): -4%
growth inhibition ([3]; at 11.0 µM): -6%
growth inhibition ([3]; at 33.0 µM): -3%
growth inhibition ([3]; at 100.0 µM): 1%
growth inhibition ([4]; at 1.2 µM): -2%
growth inhibition ([4]; at 3.7 µM): -1%
growth inhibition ([4]; at 11.0 µM): -2%
growth inhibition ([4]; at 33.0 µM): -2%
growth inhibition ([4]; at 100.0 µM): -2%
growth inhibition ([5]; at 1.2 µM): -1%
growth inhibition ([5]; at 3.7 µM): 16%
growth inhibition [5, 16]: -2%
growth inhibition ([5]; at 11.0 µM): 11%
growth inhibition ([5]; at 33.0 µM): -1%
growth inhibition [5, 17]: -4%
growth inhibition ([5]; at 50.0 µM): 2%
growth inhibition ([5]; at 100.0 µM): 2%
growth inhibition ([6]; at 1.2 µM): 0%
growth inhibition ([6]; at 3.7 µM): 2%
growth inhibition [6, 16]: -42%
growth inhibition ([6]; at 11.0 µM): 2%
growth inhibition ([6]; at 33.0 µM): 3%
growth inhibition [6, 17]: -3%
growth inhibition ([6]; at 50.0 µM): -9%
growth inhibition ([6]; at 100.0 µM): 2%
growth inhibition ([7]; at 1.2 µM): -2%
growth inhibition ([7]; at 3.7 µM): -6%
growth inhibition ([7]; at 11.0 µM): -19%
growth inhibition ([7]; at 33.0 µM): -4%
growth inhibition ([7]; at 100.0 µM): -1%
growth inhibition [8, 16]: 0%
growth inhibition [8, 17]: -4%
growth inhibition ([8]; at 50.0 µM): -2.6%
growth inhibition [9, 16]: 2%
growth inhibition [9, 17]: 0%
growth inhibition ([9]; at 50.0 µM): -39.2%
growth inhibition ([10]; at 1.2 µM): 7%
growth inhibition ([10]; at 3.7 µM): 17%
growth inhibition [10, 16]: 30%
growth inhibition ([10]; at 11.0 µM): 48%
growth inhibition ([10]; at 33.0 µM): 66%
growth inhibition [10, 17]: 83% (active)
growth inhibition ([10]; at 50.0 µM): 86.6% (active)
growth inhibition ([10]; at 100.0 µM): 79% (active)
growth inhibition ([11]; at 1.2 µM): -3%
growth inhibition ([11]; at 3.7 µM): 6%
growth inhibition ([11]; at 11.0 µM): -3%
growth inhibition ([11]; at 33.0 µM): -1%
growth inhibition ([11]; at 100.0 µM): -2%
growth inhibition ([12]; at 1.2 µM): -2%
growth inhibition ([12]; at 3.7 µM): -3%
growth inhibition ([12]; at 11.0 µM): -2%
growth inhibition ([12]; at 33.0 µM): 1%
growth inhibition ([12]; at 100.0 µM): 1%
growth inhibition ([13]; at 1.2 µM): -3%
growth inhibition ([13]; at 3.7 µM): -5%
growth inhibition ([13]; at 11.0 µM): -4%
growth inhibition ([13]; at 33.0 µM): -3%
growth inhibition ([13]; at 100.0 µM): 3%
growth inhibition [14, 16]: -1%
growth inhibition [14, 17]: -3%
growth inhibition ([14]; at 50.0 µM): 17.4%
growth inhibition ([15]; at 1.2 µM): -1%
growth inhibition ([15]; at 3.7 µM): -3%
growth inhibition ([15]; at 11.0 µM): -3%
growth inhibition ([15]; at 33.0 µM): 0%
growth inhibition ([15]; at 100.0 µM): 14%

CCCCCCN(CCCCCC)CC(O)c1ccnc2ccc(OC)cc12 (stereo unspecified)
growth inhibition ([1]; at 1.2 µM): 0%
growth inhibition ([1]; at 3.7 µM): -2%
growth inhibition ([1]; at 11.0 µM): -5%
growth inhibition ([1]; at 33.0 µM): -7%
growth inhibition ([1]; at 100.0 µM): 66%
growth inhibition ([2]; at 1.2 µM): -1%
growth inhibition ([2]; at 3.7 µM): -3%
growth inhibition ([2]; at 11.0 µM): -5%
growth inhibition ([2]; at 33.0 µM): -7%
growth inhibition ([2]; at 100.0 µM): 15%
growth inhibition ([3]; at 1.2 µM): -4%
growth inhibition ([3]; at 3.7 µM): -2%
growth inhibition ([3]; at 11.0 µM): -2%
growth inhibition ([3]; at 33.0 µM): -5%
growth inhibition ([3]; at 100.0 µM): -8%
growth inhibition ([4]; at 1.2 µM): 1%
growth inhibition ([4]; at 3.7 µM): 2%
growth inhibition ([4]; at 11.0 µM): 0%
growth inhibition ([4]; at 33.0 µM): -3%
growth inhibition ([4]; at 100.0 µM): 74% (active)
growth inhibition ([5]; at 1.2 µM): 1%
growth inhibition ([5]; at 3.7 µM): 1%
growth inhibition [5, 16]: -9%
growth inhibition ([5]; at 11.0 µM): -1%
growth inhibition ([5]; at 33.0 µM): -3%
growth inhibition [5, 17]: 27%
growth inhibition ([5]; at 50.0 µM): -10.1%
growth inhibition ([5]; at 100.0 µM): 69%
growth inhibition ([6]; at 1.2 µM): 2%
growth inhibition ([6]; at 3.7 µM): -1%
growth inhibition [6, 16]: -5%
growth inhibition ([6]; at 11.0 µM): 1%
growth inhibition ([6]; at 33.0 µM): 2%
growth inhibition [6, 17]: 18%
growth inhibition ([6]; at 50.0 µM): 1.15%
growth inhibition ([6]; at 100.0 µM): 67%
growth inhibition ([7]; at 1.2 µM): -2%
growth inhibition ([7]; at 3.7 µM): -3%
growth inhibition ([7]; at 11.0 µM): -4%
growth inhibition ([7]; at 33.0 µM): -5%
growth inhibition ([7]; at 100.0 µM): 63%
growth inhibition [8, 16]: -9%
growth inhibition [8, 17]: 49%
growth inhibition ([8]; at 50.0 µM): 74.5% (active)
growth inhibition [9, 16]: -12%
growth inhibition [9, 17]: 26%
growth inhibition ([9]; at 50.0 µM): -8.6%
growth inhibition ([10]; at 1.2 µM): 5%
growth inhibition ([10]; at 3.7 µM): 5%
growth inhibition [10, 16]: -1%
growth inhibition ([10]; at 11.0 µM): 6%
growth inhibition ([10]; at 33.0 µM): 4%
growth inhibition [10, 17]: 40%
growth inhibition ([10]; at 50.0 µM): 26.6%
growth inhibition ([10]; at 100.0 µM): 61%
growth inhibition ([11]; at 1.2 µM): -1%
growth inhibition ([11]; at 3.7 µM): -4%
growth inhibition ([11]; at 11.0 µM): -5%
growth inhibition ([11]; at 33.0 µM): -5%
growth inhibition ([11]; at 100.0 µM): 68%
growth inhibition ([12]; at 1.2 µM): -1%
growth inhibition ([12]; at 3.7 µM): -3%
growth inhibition ([12]; at 11.0 µM): -3%
growth inhibition ([12]; at 33.0 µM): -4%
growth inhibition ([12]; at 100.0 µM): 74% (active)
growth inhibition ([13]; at 1.2 µM): -3%
growth inhibition ([13]; at 3.7 µM): -2%
growth inhibition ([13]; at 11.0 µM): -3%
growth inhibition ([13]; at 33.0 µM): -3%
growth inhibition ([13]; at 100.0 µM): 79% (active)
growth inhibition [14, 16]: -3%
growth inhibition [14, 17]: 14%
growth inhibition ([14]; at 50.0 µM): 38.1%
growth inhibition ([15]; at 1.2 µM): -5%
growth inhibition ([15]; at 3.7 µM): -7%
growth inhibition ([15]; at 11.0 µM): -7%
growth inhibition ([15]; at 33.0 µM): -13%
growth inhibition ([15]; at 100.0 µM): 35%
